The values that follow come from PubChem BioAssay.

As usually defined, the inhibition is the drop in the measured response relative to a control, in per cent.

Structures are written as SMILES. Values without a mark were called inactive. For some assays here: Results with a measured potency or affinity are listed apart. Activity calls are given as the source filed them. Unless noted, no rule for the calls is given here.

The nature of assay [1]: antimalarial activity against Dd2 strain (AID 2302;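 active = growth inhibition above 50% at the single 2 µM test dose, taken to imply half-maximal potency below 2 µM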;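 also: 0% = DMSO untreated growth and 100% = chloroquine plus artemisinin killed control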). Conditions: P. falciparum Dd2 in RBCs, LDH growth readout, 72 h; at 2 µM; stronger effect = higher value.
Assay [2] is described as follows: human hepatoma cell viability loss – ATP luminescence, cytotoxicity control for P. falciparum antimalarial project, primary screen (AID 2303;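 active = inhibition above 50%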;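 also: 0% = DMSO wells and 100% = digitonin-killed cells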). Conditions: HepG2 viability, 24-48 h, at 10 µM, stronger effect = higher value.
Assay [3] concerns the target L-lactate dehydrogenase (Plasmodium falciparum (isolate CDC / Honduras)) (UniProt Q27743). Description: PfLDH activity inhibition – cell lysate, 3D7 strain, counter-screen for P. falciparum growth inhibition project (AID 2304).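 Also: 0% = vehicle and 100% = reference inhibitor.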 Conditions: P. falciparum 3D7 crude extract, LDH APAD/NBT absorbance; at 2 µM; stronger effect = higher value.
The nature of assay [4]: inhibition of 3D7 malaria parasite growth – strain 3D7 (AID 2306).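 Also: 0% = DMSO wells and 100% = chloroquine plus artemisinin control wells.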 Conditions: P. falciparum 3D7 erythrocytic growth, LDH absorbance, 72 h; at 2 µM; stronger effect = higher value.
Assay [5] has as its target Plasmodium falciparum protein kinase 6 (PK6, PF3D7_1337100) (UniProt Q8IDW1). Description: PfPK6 kinase inhibitors, biochemical, TCAMS library (AID 1159586). Conditions: recombinant PfPK6, Kinase-Glo ATP depletion luminescence. (In Kinase-Glo more light means more ATP remaining.)
Assay [6] concerns the target Protein kinase 7 (PK7), Plasmodium falciparum 3D7 (PF3D7_0213400) (UniProt Q7YTF7). Description: inhibition of Plasmodium PK7 catalytic activity – biochemical, TCAMS antimalarial set, Kinase-Glo luminescence (AID 1159587). Conditions: recombinant PfPK7, Kinase-Glo ATP depletion luminescence.
Assay [7] has as its target Calcium-dependent protein kinase 4 (Plasmodium falciparum (isolate 3D7)) (UniProt Q8IBS5). The assay can be described thus: PfCDPK4 kinase inhibitors, biochemical, TCAMS library (AID 1159588; cut-off not given, nearly all actives have IC50 up to about 0.91 µM). Conditions: recombinant PfCDPK4, Kinase-Glo ATP depletion luminescence.

Protein kinase 7 (PK7), Plasmodium falciparum 3D7 (PF3D7_0213400), sequence (Q7YTF7 1-343): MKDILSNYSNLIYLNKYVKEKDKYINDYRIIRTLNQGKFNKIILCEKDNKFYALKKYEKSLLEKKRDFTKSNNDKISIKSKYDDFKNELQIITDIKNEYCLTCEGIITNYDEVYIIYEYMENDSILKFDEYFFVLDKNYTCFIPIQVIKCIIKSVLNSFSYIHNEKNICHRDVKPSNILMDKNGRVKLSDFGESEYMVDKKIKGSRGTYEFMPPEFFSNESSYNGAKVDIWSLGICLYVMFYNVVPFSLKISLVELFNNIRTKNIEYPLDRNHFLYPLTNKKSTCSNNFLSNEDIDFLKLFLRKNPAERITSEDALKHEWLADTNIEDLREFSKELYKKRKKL
Calcium-dependent protein kinase 4 (Plasmodium falciparum (isolate 3D7)), sequence (Q8IBS5 whole entry, looked up): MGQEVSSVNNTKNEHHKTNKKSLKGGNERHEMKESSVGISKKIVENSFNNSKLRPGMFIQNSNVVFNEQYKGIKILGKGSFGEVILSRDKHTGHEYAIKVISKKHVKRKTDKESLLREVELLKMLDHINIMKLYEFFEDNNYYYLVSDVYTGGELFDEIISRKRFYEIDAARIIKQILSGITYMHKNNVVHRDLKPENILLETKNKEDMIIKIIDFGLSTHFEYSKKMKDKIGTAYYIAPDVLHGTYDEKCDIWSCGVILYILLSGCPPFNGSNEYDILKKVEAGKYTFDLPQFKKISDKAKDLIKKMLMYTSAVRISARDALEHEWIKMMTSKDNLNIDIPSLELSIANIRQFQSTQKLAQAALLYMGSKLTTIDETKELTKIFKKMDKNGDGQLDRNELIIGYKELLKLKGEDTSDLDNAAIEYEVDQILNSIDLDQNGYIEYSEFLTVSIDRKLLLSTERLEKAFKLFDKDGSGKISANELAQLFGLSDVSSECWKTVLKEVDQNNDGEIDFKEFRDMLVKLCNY
L-lactate dehydrogenase (Plasmodium falciparum (isolate CDC / Honduras)), sequence (Q27743 whole entry, looked up): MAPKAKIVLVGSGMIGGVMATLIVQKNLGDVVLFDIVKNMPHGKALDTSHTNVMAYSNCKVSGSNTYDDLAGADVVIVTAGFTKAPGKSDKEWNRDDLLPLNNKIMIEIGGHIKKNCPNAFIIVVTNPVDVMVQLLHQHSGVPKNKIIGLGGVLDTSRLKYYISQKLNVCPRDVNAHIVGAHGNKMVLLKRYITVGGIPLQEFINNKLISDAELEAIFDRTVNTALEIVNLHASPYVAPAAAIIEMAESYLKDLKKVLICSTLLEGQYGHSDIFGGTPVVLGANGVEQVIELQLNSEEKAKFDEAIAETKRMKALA
Plasmodium falciparum protein kinase 6 (PK6, PF3D7_1337100), sequence (Q8IDW1 1-305): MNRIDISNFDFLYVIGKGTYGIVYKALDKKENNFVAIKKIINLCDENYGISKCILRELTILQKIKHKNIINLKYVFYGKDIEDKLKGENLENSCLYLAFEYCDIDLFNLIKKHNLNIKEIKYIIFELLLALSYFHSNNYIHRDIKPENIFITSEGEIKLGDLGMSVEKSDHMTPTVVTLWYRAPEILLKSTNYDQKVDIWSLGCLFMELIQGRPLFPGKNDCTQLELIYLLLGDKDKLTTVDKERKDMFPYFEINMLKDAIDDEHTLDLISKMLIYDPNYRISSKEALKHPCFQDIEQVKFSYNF

Turning to `CC(C)(CNC(=O)C1CCN(CCOc2ccc(F)c(F)c2)CC1)c1nc(-c2ccc(Cl)c(O)c2)c(-c2ccncc2)[nH]1`, the growth inhibition is 19% in assay [1] and 101% (active) in assay [4]. Also, the values for the inhibition in assay [2] and in assay [3] were 41% and -1%, respectively. The outcome in assay [5], in assay [6] and in assay [7] was inactive.
For the compound `CN1CCN(Cc2ccc(-c3ccc4c(Nc5ccc(Cl)cc5F)ccnc4c3)o2)CC1`, the growth inhibition in assay [1] is 100% (active); in assay [4], 102% (active). Further, the inhibition in assay [2] is 47%; in assay [3] it was -3%. The outcome in assay [5], in assay [6] and in assay [7] was inactive.
Consider `CC(C)(CN)c1nc(-c2ccc(Br)c(O)c2)c(-c2ccncc2)[nH]1`, for which the growth inhibition in assay [1] is 97% (active); in assay [4] it was 96% (active). Further, the figures for the inhibition in assay [2] and in assay [3] were 31% and 0%, respectively. Moreover, the result in assay [5], in assay [6] and in assay [7] was inactive.
Consider `Cn1c(Nc2cc(C(C)(C)C)on2)nc2cc(Nc3ccnc(Nc4cccc(CS(C)(=O)=O)c4)n3)ccc21`, for which the growth inhibition in assay [1] is 94% (active); in assay [4], 99% (active). The figures for the inhibition in assay [2] and in assay [3] were 63% (active) and -4%, respectively. Further, the result in assay [5], in assay [6] and in assay [7] was inactive.
Regarding `COc1ccc(-c2cnc3ccc(NCCCO)nn23)cc1OC`, the growth inhibition in assay [1] was 90% (active); in assay [4], 98% (active). For the same compound, the values for the inhibition in assay [2] and in assay [3] were 9% and -1%, respectively. Further, the result in assay [5], in assay [6] and in assay [7] was inactive.
Take `CC(C)(CNC(=O)[C@H]1CCCN1)c1nc(-c2ccc(Cl)c(O)c2)c(-c2ccncc2)[nH]1`: the growth inhibition in assay [1] is 95% (active); in assay [4], 86% (active). The inhibition in assay [2] was -11%; in assay [3] it was -1%. Besides, the result in assay [5], in assay [6] and in assay [7] was inactive.
As to `Nc1ncc(-c2cn[nH]c2)cc1-c1nc2ccc(F)cc2[nH]1`, the growth inhibition in assay [1] was 53% (active); in assay [4], 101% (active). The inhibition in assay [2] is 38%; in assay [3], -3%. In addition, the outcome in assay [5], in assay [6] and in assay [7] was inactive.
Consider `CC(C)(CN)c1nc(-c2ccc(Cl)c(O)c2)c(-c2ccncc2)[nH]1`, for which the values for the growth inhibition in assay [1] and in assay [4] were 98% (active) and 97% (active), respectively. The inhibition in assay [2] was 34%; in assay [3], 0%. Besides, the outcome in assay [5], in assay [6] and in assay [7] was inactive.
In the case of `O=C(NCCCN1CCOCC1)c1cccc(Nc2nccc(Nc3ccc(Oc4ccccc4)cc3)n2)c1`, the results for the growth inhibition in assay [1] and in assay [4] were 22% and 98% (active), respectively. Further, the inhibition in assay [2] is 34%; in assay [3], -9%. The result in assay [5], in assay [6] and in assay [7] was inactive.
In the case of `COc1ccc(C(=O)NCC(C)(C)c2nc(-c3ccc(Cl)c(O)c3)c(-c3ccncc3)[nH]2)cc1OCCN(C(C)C)C(C)C`, the growth inhibition is 96% (active) in assay [1] and 102% (active) in assay [4]. Besides, the inhibition is 62% (active) in assay [2] and 4% in assay [3]. The result in assay [5], in assay [6] and in assay [7] was inactive.
On to `CC(C)(NCc1ncc[nH]1)c1nc(-c2ccc(Cl)c(O)c2)c(-c2ccncc2)[nH]1`, for which the growth inhibition was 97% (active) in assay [1] and 95% (active) in assay [4]. Moreover, the results for the inhibition in assay [2] and in assay [3] were 42% and 3%, respectively. Moreover, the outcome in assay [5], in assay [6] and in assay [7] was inactive.
For `Cc1nnc(-c2cccc(Nc3ccnc4cc(-c5nccs5)ccc34)c2)o1`, the growth inhibition in assay [1] was 89% (active); in assay [4] it was 95% (active). Moreover, the inhibition in assay [2] is 38%; in assay [3] it was -2%. Also, the result in assay [5], in assay [6] and in assay [7] was inactive.
In the case of `CC(C)(CNC(=O)C1CCN(CCOc2ccc(Cl)cc2)CC1)c1nc(-c2ccc(Cl)c(O)c2)c(-c2ccncc2)[nH]1`, the growth inhibition is 5% in assay [1] and 102% (active) in assay [4]. In addition, the inhibition in assay [2] is 40%; in assay [3] it was 7%. For the same compound, the result in assay [5], in assay [6] and in assay [7] was inactive.
Regarding `CN1CCN(c2ccc(Nc3ncc(Cl)c(Nc4cccnc4C(N)=O)n3)cc2)CC1`, the growth inhibition in assay [1] was 97% (active); in assay [4], 95% (active). Moreover, the values for the inhibition in assay [2] and in assay [3] were 99% (active) and -1%, respectively. The outcome in assay [5], in assay [6] and in assay [7] was inactive.
As for `CCn1c(-c2nonc2N)nc2c(-c3ccc(CO)o3)ncc(OCCCN)c21`, the results for the growth inhibition in assay [1] and in assay [4] were 97% (active) and 93% (active), respectively. Further, the results for the inhibition in assay [2] and in assay [3] were -12% and -3%, respectively. Further, the outcome in assay [5], in assay [6] and in assay [7] was inactive.
On to `CCCN1CCN(CCNC(=O)c2cccc(Nc3nccc(Nc4ccc(Oc5ccccc5)cc4)n3)c2)CC1`, for which the growth inhibition in assay [1] is 96% (active); in assay [4] it was 99% (active). Also, the inhibition in assay [2] was 56% (active); in assay [3], -7%. In addition, the result in assay [5], in assay [6] and in assay [7] was inactive.
With `COc1cccc(Nc2nccc(-c3c(-c4cccc(NC(=O)c5c(F)cccc5F)c4)nn4ccccc34)n2)c1`, the growth inhibition in assay [1] and in assay [4] was 98% (active) in each case. The inhibition in assay [2] was 35%; in assay [3] it was -2%. Also, the outcome in assay [5], in assay [6] and in assay [7] was inactive.
`O=C(NCCN1CCCCC1)c1ccc(Nc2nccc(Nc3ccc(Oc4ccccc4)cc3)n2)cc1`: the figures for the growth inhibition in assay [1] and in assay [4] were 91% (active) and 101% (active), respectively. Also, the inhibition in assay [2] was 58% (active); in assay [3] it was -2%. The outcome in assay [5], in assay [6] and in assay [7] was inactive.
`c1ccc(Oc2ccc(Nc3ccnc4cc(-c5ccc(CNCCN6CCOCC6)o5)ccc34)cc2)cc1`: the growth inhibition in assay [1] and in assay [4] was 99% (active) each time. Moreover, the inhibition was 20% in assay [2] and -3% in assay [3]. The result in assay [5], in assay [6] and in assay [7] was inactive.
Turning to `NC(=O)c1ccccc1Nc1nc(Nc2ccn[nH]2)ncc1Cl`, the growth inhibition was 93% (active) in assay [1] and 96% (active) in assay [4]. The inhibition in assay [2] was 67% (active); in assay [3] it was -4%. The outcome in assay [5], in assay [6] and in assay [7] was inactive.
